In PubChem BioAssay (Tox21):
Inconclusive results are not listed. A number with no mark means an inactive call. Calls follow the shape of the dose curve; as a rule, active = well fitted activation curve with a large enough effect in the signal ratio in the repeat runs (not every such curve was filed as active); inconclusive = weak or mixed curves; inactive = flat fitted curve, though single readings scatter; the % refers to the signal ratio.

Test: qHTS assay to identify small molecule agonists of the hypoxia (HIF-1) signaling pathway (AID 1224846)
Settings: HRE-bla ME-180 cells, beta-lactamase ratio, 17 h; series mostly up to 76.8 µM; activation: at the top concentration
Text: U.S. Tox21 Program National Center for Advancing Translational Sciences [NCATS] NIH Chemical Genomics Center [NCGC] U.S. Environmental Protection Agency [EPA] National Institutes of Environmental Health Sciences [NIEHS] National Toxicology Program [NTP] U.S. Food and Drug Administration [FDA] Tox21 Assay Overview: Hypoxia-inducible factor-1 (HIF-1) is the major hypoxia-regulated transcription factor that controls cellular responses to low oxygen concentration. HIF-1 is composed of two subunits: hypoxia responsive HIF-1-alpha and constitutively expressed HIF-1-beta, which is also known as aryl hydrocarbon receptor nuclear translocator. During hypoxic conditions, HIF-1-alpha heterodimerizes with HIF-1-beta and translocates into the nucleus where the HIF-1 complex binds to the hypoxia-response element (HRE) and activates expression of target genes such as VEGF (vascular endothelial growth factor). The HIF-1 pathway is essential to normal growth and development, and is involved in the pathophysiology of cancer, inflammation, and ischemia. Using a beta-lactamase reporter-gene under control of the hypoxia response element, a cell-based assay [CellSensor(TM) HRE-bla ME-180 from Life Technologies, Carlsbad, CA] was used to measure hypoxia-induced signaling. Tox21 10K library compounds were measured for their ability to induce the reporter gene activity.
Tox21 Assay Protocol Summary: HRE-bla ME-180 cells were dispensed at 2,000 cells per well in 6 uL of assay medium containing 0.5% dialyzed FBS into black wall/clear-bottom 1536-well plates using a Multidrop Combi (Thermo Scientific, Waltham, MA) dispenser. After the assay plates were incubated at 37C and 5% CO2 for 5 hrs, 23 nL of compounds dissolved in DMSO, positive controls or DMSO only was transferred to each well of the assay plate using a Pintool station (Kalypsys, San Diego, CA). The assay plates were incubated at 37C and 5% CO2 for 17 hrs. One uL of LiveBLAzerTM B/G FRET substrate (CCF4-AM) (Life Technologies) was added to each well using a Flying Reagent Dispenser (Aurora Discovery, San Diego, CA).
% is scaled to controls: 0 for no effect and ±100 for the full control effect.

SMILES | activation
CCOC(=O)C(O)c1ccccc1 (stereo not given) | -0.636% [at 35.5 µM]
CCCCCCCC/C=C\CCCCCCCC(=O)OCC | -0.794%
COc1cc2nc(Cl)nc(N)c2cc1OC | -1.37% [at 35.5 µM]
O=C(CS)Nc1ccccc1 | -0.164% [at 35.5 µM]
CC1=CC=C(C(C)C)CC1 | 2.05%
c1ccc(C(O[C@H]2CCCN(CCc3ccc4c(c3)OCO4)C2)c2ccccc2)cc1 | 2.94% [at 35.5 µM]
COc1ccnc(CS(=O)c2nc3ccc(OC(F)F)cc3[nH]2)c1OC (stereo not given) | -1.26% [at 35.5 µM]
C#Cc1cccc(Nc2ncnc3cc(OCCOC)c(OCCOC)cc23)c1 | 0.487% [at 35.5 µM]
CC(CC=O)c1ccccc1 (stereo not given) | -1.02%
C=C(C)C(=O)OCCO | -0.424%
Cc1ccc(C(=O)Oc2ccc(C(O)CNC(C)(C)C)cc2OC(=O)c2ccc(C)cc2)cc1 (stereo not given) | 1.38% [at 35.5 µM]
CN(C)C(=O)NC1(c2ccccc2)CCN(CC[C@@]2(c3ccc(F)c(F)c3)CN(C(=O)c3ccccc3)CCO2)CC1 | -1.19%
CCc1c(C(=O)NN2CCCCC2)nn(-c2ccc(Cl)cc2Cl)c1-c1ccc(Br)cc1 | 5.62%
Cc1ccc(C(C)OC(=O)C2(C)CCC(C(=O)O)C2(C)C)cc1 (stereo not given) | -0.516% [at 35.5 µM]
c1cc(CCCc2ccncc2)ccn1 | -0.464%
CCC(C)c1cc(C(C)(C)C)c(O)c(C(C)(C)C)c1 (stereo not given) | 3.34%
CCC(=O)O[C@]1(C(=O)CCl)[C@@H](C)C[C@H]2[C@@H]3CCC4=CC(=O)C=C[C@]4(C)[C@@]3(F)[C@@H](O)C[C@@]21C | -1.33% [at 35.5 µM]
Nc1ccc(N)c2c1C(=O)c1ccccc1C2=O | 0.888%
CC[N+]1(CC)CCC(=C(c2ccccc2)c2ccccc2)C1C (stereo not given) | 1.89% [at 35.5 µM]
CCCCCCCN | 0.243%

SMILES | activation
CCCCCCCCCOS(=O)(=O)O | 0.73%
COc1ccc(C(=O)Nc2nc3ccccc3c(NCc3ccccc3)c2C#N)cc1 | 2.66%
COc1ccc2cccc(CCNC(C)=O)c2c1 | -0.275% [at 35.5 µM]
CC(C)(C)Cl | -0.485%
CC(C)(COC(=O)c1ccccc1)COC(=O)c1ccccc1 | 0.0113%
CC(C)Cc1ccc(C(C)C(=O)OCc2ccccn2)cc1 (stereo not given) | 0.0561% [at 35.5 µM]
O=C(O)CNCC(=O)O | 0.217% [at 7.01 µM]
CC1(c2ccccc2)OC(C(=O)O)=CC1=O (stereo not given) | 0.204% [at 35.5 µM]
CC1=CC[C@H](C(C)C)C=C1 | 0.655%
COC(C)OC | -0.439%
ClCCOCCOCCCl | 0.0226%
COc1cc(Cl)c(OC)cc1N | -1.43%
O=[N+]([O-])c1cccc(S(=O)(=O)O)c1 | 1.78%
CCCCCCCCCCCCCCCCOS(=O)(=O)O | 3.48% [at 35.5 µM]
C[C@@H]1C[C@H]2[C@@H]3CCC4=CC(=O)C=C[C@]4(C)[C@@]3(F)[C@@H](O)C[C@]2(C)[C@@]1(O)C(=O)COC(=O)c1ccncc1 | -2.34% [at 35.5 µM]
CCCCCCCCCCCC(=O)OC[C@@H](O)[C@H]1OC[C@H](OCCO)[C@H]1OCCO | -1.48%
O=C(O)c1ccco1 | 0.48%
CCO[Si](CCCCl)(OCC)OCC | -0.535%
COc1ccc(C)cc1[N+](=O)[O-] | -0.639%
C=CCOC(=O)CCC1CCCCC1 | -1.03%
